{"source": "the supplement of paper PMC8728848", "binders": {"B1": {"name": "pilr alpha (protein)", "chain": "MLYGVTQPKHLSASMGGSVEIPFSFYYPWELATAPDVRISWRRGHFHRQSFYSTRPPSIHKDYVNRLFLNWTEGQKSGFLRISNLQKQDQSVYFCRVELDTRSSGRQQWQSIEGTKLSIT"}}, "assay_in_all_cases": "glycan array binding signal (z-score within array); higher = stronger binding", "conditions_in_all_cases": "glycan notation: IUPAC condensed, linker removed", "key": {"[1]": {"target": "Fuc(a1-2)Gal(b1-4)GlcNAc(b1-2)Man(a1-3)[Fuc(a1-2)Gal(b1-4)GlcNAc(b1-2)Man(a1-6)]Man(b1-4)GlcNAc(b1-4)[Fuc(a1-6)]GlcNAc", "method_in_brief": "(§1)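 The Consortium for Functional Glycomics database supplied 3228 glycan arrays, of which those lacking an available protein sequence were dropped. The binding signal, a within-array Z-score, was averaged across arrays of the same protein sequence and across linkers. Negative scores can be read as non-binding.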"}, "[2]": {"target": "Fuc(a1-2)[GalNAc(a1-3)]Gal(b1-3)GlcNAc(b1-3)GalNAc", "method_in_brief": "as §1"}, "[3]": {"target": "Fuc(a1-2)[GalNAc(a1-3)]Gal(b1-4)[Fuc(a1-3)]GlcNAc(b1-3)GalNAc", "method_in_brief": "as §1"}, "[4]": {"target": "Fuc(a1-3)[Gal(b1-4)]GlcNAc(b1-2)Man(a1-3)[Fuc(a1-3)[Gal(b1-4)]GlcNAc(b1-2)Man(a1-6)]Man(b1-4)GlcNAc(b1-4)GlcNAc", "method_in_brief": "as §1"}, "Gal(a1-3)Gal(b1-3)GlcNAc": {"target": "Gal(a1-3)Gal(b1-3)GlcNAc", "method_in_brief": "as §1"}, "[5]": {"target": "Gal(a1-3)Gal(b1-3)GlcNAc(b1-2)Man(a1-3)[Gal(a1-3)Gal(b1-3)GlcNAc(b1-2)Man(a1-6)]Man(b1-4)GlcNAc(b1-4)GlcNAc", "method_in_brief": "as §1"}, "[6]": {"target": "Gal(a1-3)Gal(b1-4)[Fuc(a1-3)]GlcNAc(b1-2)Man(a1-3)[Gal(a1-3)Gal(b1-4)[Fuc(a1-3)]GlcNAc(b1-2)Man(a1-6)]Man(b1-4)GlcNAc(b1-4)GlcNAc", "method_in_brief": "as §1"}, "Gal(a1-3)GalNAc": {"target": "Gal(a1-3)GalNAc", "method_in_brief": "as §1"}, "[7]": {"target": "Gal(a1-3)[Gal(a1-4)]Gal(b1-4)GlcNAc", "method_in_brief": "as §1"}, "Gal(a1-4)Gal(b1-4)Glc": {"target": "Gal(a1-4)Gal(b1-4)Glc", "method_in_brief": "as §1"}, "[8]": {"target": "Gal(a1-4)Gal(b1-4)GlcNAc(b1-3)Gal(b1-4)Glc", "method_in_brief": "as §1"}, "[9]": {"target": "Gal(b1-3)GalNAc(b1-4)Gal(b1-4)Glc", "method_in_brief": "as §1"}, "[10]": {"target": "Gal(b1-3)GlcNAc(b1-3)Gal(b1-3)GlcNAc", "method_in_brief": "as §1"}, "[11]": {"target": "Gal(b1-3)GlcNAc(b1-3)Gal(b1-4)[Fuc(a1-3)]GlcNAc(b1-6)[Gal(b1-3)GlcNAc(b1-3)]Gal(b1-4)Glc", "method_in_brief": "as §1"}, "Gal(b1-3)GlcNAc6S": {"target": "Gal(b1-3)GlcNAc6S", "method_in_brief": "as §1"}, "[12]": {"target": "Gal(b1-3)[Fuc(a1-4)]GlcNAc(b1-6)GalNAc", "method_in_brief": "as §1"}, "Gal(b1-4)GlcNAc": {"target": "Gal(b1-4)GlcNAc", "method_in_brief": "as §1"}, "[13]": {"target": "Gal(b1-4)GlcNAc(b1-3)Gal(b1-4)GlcNAc(b1-3)Gal(b1-4)GlcNAc(b1-3)Gal(b1-4)GlcNAc(b1-2)[Gal(b1-4)GlcNAc(b1-3)Gal(b1-4)GlcNAc(b1-3)Gal(b1-4)GlcNAc(b1-3)Gal(b1-4)GlcNAc(b1-6)]Man(a1-6)[Gal(b1-4)GlcNAc(b1-3)Gal(b1-4)GlcNAc(b1-3)Gal(b1-4)GlcNAc(b1-3)Gal(b1-4)GlcNAc(b1-2)Man(a1-3)]Man(b1-4)GlcNAc(b1-4)[Fuc(a1-6)]GlcNAc", "method_in_brief": "as §1"}, "GalNAc(a1-3)Gal": {"target": "GalNAc(a1-3)Gal", "method_in_brief": "as §1"}, "[14]": {"target": "GalNAc(b1-3)Gal(a1-4)Gal(b1-4)GlcNAc", "method_in_brief": "as §1"}, "[15]": {"target": "GalNAc(b1-3)Gal(a1-6)Gal(b1-4)Glc", "method_in_brief": "as §1"}, "GalNAc(b1-4)GlcNAc": {"target": "GalNAc(b1-4)GlcNAc", "method_in_brief": "as §1"}}, "note": "Many of the other results were omitted from the sample, so the strongest signals are more common in it than they were."}
{"binder": "B1", "values": [{"measurement": "glycan array binding signal (z-score)", "setting": "[1]", "result": 0.117}, {"measurement": "glycan array binding signal (z-score)", "setting": "[2]", "result": -0.147}, {"measurement": "glycan array binding signal (z-score)", "setting": "[3]", "result": 6.68}, {"measurement": "glycan array binding signal (z-score)", "setting": "[4]", "result": -1.03}, {"measurement": "glycan array binding signal (z-score)", "setting": "Gal(a1-3)Gal(b1-3)GlcNAc", "result": 0.373}, {"measurement": "glycan array binding signal (z-score)", "setting": "[5]", "result": -0.319}, {"measurement": "glycan array binding signal (z-score)", "setting": "[6]", "result": -0.503}, {"measurement": "glycan array binding signal (z-score)", "setting": "Gal(a1-3)GalNAc", "result": 2.27}, {"measurement": "glycan array binding signal (z-score)", "setting": "[7]", "result": 7.86}, {"measurement": "glycan array binding signal (z-score)", "setting": "Gal(a1-4)Gal(b1-4)Glc", "result": 1.77}, {"measurement": "glycan array binding signal (z-score)", "setting": "[8]", "result": -0.604}, {"measurement": "glycan array binding signal (z-score)", "setting": "[9]", "result": 2.46}, {"measurement": "glycan array binding signal (z-score)", "setting": "[10]", "result": -0.764}, {"measurement": "glycan array binding signal (z-score)", "setting": "[11]", "result": 0.008}, {"measurement": "glycan array binding signal (z-score)", "setting": "Gal(b1-3)GlcNAc6S", "result": -0.425}, {"measurement": "glycan array binding signal (z-score)", "setting": "[12]", "result": -0.479}, {"measurement": "glycan array binding signal (z-score)", "setting": "Gal(b1-4)GlcNAc", "result": -0.271}, {"measurement": "glycan array binding signal (z-score)", "setting": "[13]", "result": 2.72}, {"measurement": "glycan array binding signal (z-score)", "setting": "GalNAc(a1-3)Gal", "result": 0.654}, {"measurement": "glycan array binding signal (z-score)", "setting": "[14]", "result": 2.72}, {"measurement": "glycan array binding signal (z-score)", "setting": "[15]", "result": -0.342}, {"measurement": "glycan array binding signal (z-score)", "setting": "GalNAc(b1-4)GlcNAc", "result": 8.03}]}
